This note sets out measurements from PubChem BioAssay.

Each structure is given as a SMILES string. The source made the active and inactive calls. Unless noted, the rule behind the calls is not given here.

Assay [1] can be described thus: resazurin metabolic signal in HepG2 cells – cell-based, resazurin fluorescence, 24 h, PK04 Diversity Set, profiling panel (AID 1172). To be noted: HepG2 viability, higher = more signal. (In general: Resazurin is reduced to fluorescent resorufin, in cell work by metabolically active cells.)
Assay [2] is described as follows: budding yeast growth changes without added modifier – OD600, strain BY4716, 24 h, basal condition, primary screen (AID 1173). To be noted: S. cerevisiae BY4716 growth, OD600, 24 h; higher = more signal, called active from +8 up or from −8 down.
Assay [3] is described as follows: viability profiling in MM1S myeloma cells – cell-based, resazurin fluorescence, basal, 24 h, PK04 Diversity Set, profiling panel (AID 1174).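 Note: MM1S multiple myeloma cell line.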 To be noted: higher = more signal, called active from +8 up or from −8 down.
Assay [4] has as its target Dihydroorotate dehydrogenase (quinone), mitochondrial (Plasmodium falciparum (isolate 3D7)) (UniProt Q08210). The experiment in a line: inhibition of P. falciparum DHODH – biochemical, C-terminal His tag, absorbance 600 nm, primary screen (AID 1175).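 Note: recombinant parasite enzyme with a five histidine tag at its C terminus.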 To be noted: PfDHODH enzyme, DCIP absorbance 600 nm; higher = more signal, called active from +8 up or from −8 down.
A short description of assay [5]: inhibition of PAO1 biofilm formation – strain PAO1, LB-PBS medium, absorbance 600 nm, primary screen (AID 1176). To be noted: P. aeruginosa PAO1 growth/biofilm, A600, 12 h; higher = more signal.
Assay [6] in a line: growth modulation of vineyard yeast isolate – strain RM11-1a, OD600, basal, 24 h, primary screen (AID 1177).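 Note: cultures grown under basal conditions with no added stressor.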 To be noted: S. cerevisiae RM11-1a growth, OD600, 24 h; higher = more signal, called active from +8 up or from −8 down.
The nature of assay [7]: growth of efflux-deficient E. coli DRC39 – strain DRC39, OD650, 24 h, E. coli filamentation inducers, primary screen (AID 1178).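 Note: growth measured as culture turbidity by optical density at 650 nm.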 To be noted: E. coli DRC39 acrAB, higher = more signal, called active from +8 up or from −8 down.
Assay [8] in a line: growth of efflux-deficient E. coli DRC39 – strain DRC39, OD650, 48 h, E. coli filamentation inducers, primary screen (AID 1179).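 Note: screen aims at cell division blockers that make cells filament.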 To be noted: E. coli DRC39 delta-acrAB growth, higher = more signal, called active from +8 up or from −8 down.
Assay [9] can be described thus: viability profiling in RPMI8226 myeloma cells – cell-based, resazurin fluorescence, basal, 24 h, PK04 Diversity Set, profiling panel (AID 1180).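 Note: RPMI8826 multiple myeloma cell line at 5000 cells per well.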 To be noted: higher = more signal.
Assay [10] concerns the target E3 ubiquitin-protein ligase XIAP (Homo sapiens) (UniProt P98170). The experiment in a line: small molecules binding XIAP protein – biophysical, small-molecule microarray, fluorescence 635 nm, primary screen (AID 1181).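 Note: score merges 667 nm emission and signal to noise over triplicate slides.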 To be noted: higher = more signal.
The subject of assay [11] is XIP peptide (Xip251-270) binding. The assay is described as follows: XIP fragment 251-270 binding compounds – biochemical, small-molecule microarray, fluorescence 635/667 nm, 0.1 µg/mL protein, primary screen (AID 1182). To be noted: fluorescent protein binding, 635 nm, higher = more signal, called active from +8 up or from −8 down.
Another assay concerns XIP peptide (Xip251-270). The assay is described as follows: compounds binding XIP fragment 251-270 – biochemical, small-molecule microarray, fluorescence 635/667 nm, 0.5 µg/mL protein, primary screen (AID 1183). To be noted: fluorescence 635 nm, higher = more signal.
Assay [12] in a line: blood-stage malaria parasite viability loss – strain 3D7, DAPI fluorescence, 100 nL, primary screen (AID 1184).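 Note: parasites grown inside human red blood cells in medium with human serum.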 To be noted: P. falciparum 3D7 growth, 3 d, higher = more signal.
For assay [13], the target named is Homeobox protein Hox-A13 (Mus musculus) (UniProt Q62424). The assay is described as follows: disruptors of Hoxa13 oligonucleotide interaction – biochemical, fluorescence polarization, labeled oligonucleotide, primary screen (AID 1185). To be noted: Hoxa13:DNA binding, 15 min, higher = more signal, called active from +8 up or from −8 down. On the technique in general: In fluorescence polarisation assays a small probe gives low polarisation when free and higher when bound to something large.

The nature of assay [14]: blockers of DNA damage checkpoint Chk1 activation – imaging, HeLa, hydroxyurea, phospho-Chk1 antibody, percent positive cells, primary screen (AID 1186). To be noted: hydroxyurea-induced phospho-Chk1 immunofluorescence imaging, higher = more signal.
Assay [15] in a line: blockers of DNA damage checkpoint Chk1 activation – imaging, HeLa, hydroxyurea, phospho-Chk1 nuclear intensity, primary screen (AID 1187). To be noted: hydroxyurea-induced phospho-Chk1 immunofluorescence imaging, higher = more signal.

Sequence of Homeobox protein Hox-A13 (Mus musculus) (Q62424 whole entry, looked up): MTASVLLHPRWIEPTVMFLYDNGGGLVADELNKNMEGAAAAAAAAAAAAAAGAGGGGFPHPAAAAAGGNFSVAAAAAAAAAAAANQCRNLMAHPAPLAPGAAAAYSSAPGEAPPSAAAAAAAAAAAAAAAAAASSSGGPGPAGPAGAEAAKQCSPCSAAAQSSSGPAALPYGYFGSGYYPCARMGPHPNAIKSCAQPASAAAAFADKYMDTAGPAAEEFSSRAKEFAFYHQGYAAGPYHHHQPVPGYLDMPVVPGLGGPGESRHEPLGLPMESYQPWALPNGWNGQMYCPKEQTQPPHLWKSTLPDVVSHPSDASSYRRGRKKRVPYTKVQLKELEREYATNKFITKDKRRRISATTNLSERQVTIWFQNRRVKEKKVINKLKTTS
Sequence of E3 ubiquitin-protein ligase XIAP (Homo sapiens) (P98170 whole entry, looked up, the tested form may be a part): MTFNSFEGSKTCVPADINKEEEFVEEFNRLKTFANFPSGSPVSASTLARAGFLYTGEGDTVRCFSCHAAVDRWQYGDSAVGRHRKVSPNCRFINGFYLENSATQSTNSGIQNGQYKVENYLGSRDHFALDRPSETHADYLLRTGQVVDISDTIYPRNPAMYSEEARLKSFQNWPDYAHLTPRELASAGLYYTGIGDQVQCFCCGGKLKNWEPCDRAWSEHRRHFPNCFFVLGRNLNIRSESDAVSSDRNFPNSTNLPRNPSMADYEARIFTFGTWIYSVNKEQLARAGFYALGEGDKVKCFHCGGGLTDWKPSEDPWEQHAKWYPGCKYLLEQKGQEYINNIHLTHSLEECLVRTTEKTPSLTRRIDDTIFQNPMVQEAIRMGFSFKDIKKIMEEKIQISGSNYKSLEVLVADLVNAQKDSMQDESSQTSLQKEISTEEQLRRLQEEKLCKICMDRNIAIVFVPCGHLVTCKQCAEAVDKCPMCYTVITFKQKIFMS
Sequence of Dihydroorotate dehydrogenase (quinone), mitochondrial (Plasmodium falciparum (isolate 3D7)) (Q08210 whole entry, looked up): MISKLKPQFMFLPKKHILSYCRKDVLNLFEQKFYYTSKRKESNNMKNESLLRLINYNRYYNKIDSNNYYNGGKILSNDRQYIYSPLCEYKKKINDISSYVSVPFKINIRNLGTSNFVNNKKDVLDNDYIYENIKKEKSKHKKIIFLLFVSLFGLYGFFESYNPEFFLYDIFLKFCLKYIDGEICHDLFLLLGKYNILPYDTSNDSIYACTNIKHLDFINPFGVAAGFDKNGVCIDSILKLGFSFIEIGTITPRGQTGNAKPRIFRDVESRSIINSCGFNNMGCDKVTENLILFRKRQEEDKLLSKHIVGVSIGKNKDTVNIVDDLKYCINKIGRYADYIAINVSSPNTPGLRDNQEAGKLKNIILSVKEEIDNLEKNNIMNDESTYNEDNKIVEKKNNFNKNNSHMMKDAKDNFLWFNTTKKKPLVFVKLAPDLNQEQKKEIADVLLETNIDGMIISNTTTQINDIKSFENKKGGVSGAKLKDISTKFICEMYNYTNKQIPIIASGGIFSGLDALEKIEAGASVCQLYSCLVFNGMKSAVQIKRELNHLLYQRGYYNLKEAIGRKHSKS

Turning to `COCCOC(=O)N1C(=O)[C@@]2(c3cc(C#CCNC(N)=O)ccc31)[C@H](c1ccc(OCCO)cc1)N1[C@H](c3ccccc3)[C@H](c3ccccc3)OC(=O)[C@H]1[C@@H]2C(=O)NC[C@H](O)c1ccccc1`, the z-score in assay [1] is 0.637; in assay [2], 1.82 (inactive); in [3] it was 0.0592 (inactive); in assay [5] it was 2.18 (inactive); in assay [6], 1.54 (inactive); in assay [7], 0.48 (inactive). In addition, the z-score in assay [8] was -0.532 (inactive); in assay [9], -0.45; in [12], -0.599; in [13] it was -1.94 (inactive); in assay [14], -0.3 (inactive); in assay [15] it was -0.102 (inactive). Besides, the composite z-score in assay [4] is -1.88 (inactive); in assay [10], -0.153; in assay [11], 0.586 (inactive); in the assay with XIP peptide (Xip251-270), 0.644.
For `CN1C(=O)C2C(C1=O)C1C=C(CCCO)C2C(C2CC2)N1Cc1cc2c(cc1Br)OCO2` (centres undefined), the z-score in [1] is -0.622; in [2] it was -0.975 (inactive); in [3], -1 (inactive); in [5] it was 0.0721 (inactive); in assay [6], 0.0644 (inactive); in [7], -0.344 (inactive). Besides, the z-score in assay [8] was -0.291 (inactive); in [9], -0.543; in assay [12] it was -1.2; in [13], -7.89 (inactive); in assay [14] it was 0.498 (inactive); in assay [15] it was 0.27 (inactive). In addition, the composite z-score in [4] is -0.341 (inactive); in assay [10], -0.113; in [11] it was 1.34 (inactive); in the assay on XIP peptide (Xip251-270), 0.891.
Take `Cc1ccc(S[C@]2(C(=O)NC(C)C)CC(=O)N(C(C)C)[C@@H]2c2ccc(CO)cc2I)cc1`: the z-score in assay [1] is 0.197; in [2], -2.15 (inactive); in assay [3] it was -0.463 (inactive); in assay [5], 0.444 (inactive); in assay [6], -0.471 (inactive); in [7] it was 0.882 (inactive). Further, the z-score in assay [8] is -0.0992 (inactive); in assay [9] it was -1.72; in assay [12], -2.02; in assay [13], -2.58 (inactive); in [14], 0.0841 (inactive); in assay [15], 0.925 (inactive). Besides, the composite z-score in assay [4] was 0.0738 (inactive); in assay [10] it was 0.158; in [11], 0.317 (inactive); in the assay with XIP peptide (Xip251-270), 0.101.
With `C=C(C(=O)CC[C@H](OC(=O)c1ccccc1-c1ccccc1C(=O)O)c1ccccc1OCCO)C(C)C`, the z-score in assay [1] is 0.0659; in assay [2], -1.04 (inactive); in assay [3] it was 0.181 (inactive); in assay [5], 0.108 (inactive); in assay [6], -0.0722 (inactive); in assay [7], 0.88 (inactive). Besides, the z-score was 0.32 (inactive) in [8]; -0.268 in [9]; -2.47 in [12]; -5.13 (inactive) in [13]; -0.126 (inactive) in assay [14]; -0.0147 (inactive) in [15]. Moreover, the composite z-score was -0.169 (inactive) in [4], 0.194 in assay [10], -0.0286 (inactive) in assay [11] and 0.7 with XIP peptide (Xip251-270).
`[N-]=[N+]=NCc1ccccc1C[C@@]1(C(=O)N2CCCCC2)N=C(c2ccc(OCCCO)cc2)O[C@@H]1c1ccccc1CN=[N+]=[N-]`: the z-score was -0.539 in [1]; 0.069 (inactive) in assay [2]; -1.27 (inactive) in assay [3]; 1.87 (inactive) in assay [5]; 1.61 (inactive) in assay [6]; 0.191 (inactive) in [7]. Moreover, the z-score was 0.594 (inactive) in assay [8]; -0.911 in assay [9]; -2.55 in assay [12]; 0.301 (inactive) in assay [13]; -0.382 (inactive) in assay [14]; -0.903 (inactive) in [15]. For the same compound, the composite z-score was 0.669 (inactive) in assay [4], -0.117 in [10], 0.0378 (inactive) in [11] and -0.0651 in the assay with XIP peptide (Xip251-270).
On to `C=C(COC)C(=O)CC[C@H](OC(=O)c1cccnc1)c1ccc(CO)o1`, for which the z-score in [1] is -0.655; in assay [2] it was -1.29 (inactive); in assay [3], -0.317 (inactive); in assay [5], 0.142 (inactive); in assay [6] it was -0.663 (inactive); in assay [7], -0.659 (inactive). The z-score is -0.649 (inactive) in [8]; -0.732 in assay [9]; 0.535 in [12]; -4.81 (inactive) in assay [13]; 0.169 (inactive) in assay [14]; -0.143 (inactive) in assay [15]. Further, the composite z-score is -3.37 (inactive) in assay [4], 0.0565 in assay [10], 0.0246 (inactive) in assay [11] and 0.193 with XIP peptide (Xip251-270).
On to `O=C1[C@@H]2[C@@H](CC(COc3ccccc3)=C3[C@@H](CCc4ccccc4)OB(O)C[C@@H]32)C(=O)N1Cc1ccccc1`, for which the z-score in assay [1] was -0.665; in assay [2], -1.23 (inactive); in assay [3] it was -0.0801 (inactive); in [5], 0.306 (inactive); in assay [6] it was -0.0775 (inactive); in assay [7] it was -0.304 (inactive). Also, the z-score in [8] is -0.915 (inactive); in assay [9], -0.0577; in assay [12], 1.31; in assay [13] it was -5.54 (inactive); in assay [14], -0.242 (inactive); in [15], -0.22 (inactive). In addition, the composite z-score in assay [4] was -0.77 (inactive); in [10], -0.16; in [11], 0.318 (inactive); in the assay on XIP peptide (Xip251-270), 0.387.
Take `COc1ccc([Si](C)(C)[C@H]2[C@H](CC(=O)N3Cc4ccccc4C[C@H]3CO)O[C@@]3(C(=O)N(Cc4ccc(N5C(=O)c6cccc7cccc5c67)cc4)c4ccccc43)[C@@H]2C)cc1`: the z-score was 0.716 in assay [1]; 0.21 (inactive) in assay [2]; -2 (inactive) in assay [3]; 1.13 (inactive) in assay [5]; 1.77 (inactive) in assay [6]; 0.929 (inactive) in assay [7]. The z-score was 0.472 (inactive) in [8]; -0.737 in assay [9]; -1.79 in assay [12]; -2.7 (inactive) in assay [13]; -1.02 (inactive) in assay [14]; -0.113 (inactive) in assay [15]. Further, the composite z-score was -0.934 (inactive) in assay [4], -0.063 in assay [10], 1.23 (inactive) in assay [11] and 0.738 in the assay on XIP peptide (Xip251-270).
Turning to `COC(=O)c1c2oc(c1C(=O)OC)C(=O)N1CCC[C@H]1Cn1nncc1CN(Cc1ccccc1)C(=O)N[C@H](CO)CC2`, the z-score in [1] was 0.744; in [2], -3.62 (inactive); in assay [3], -0.0795 (inactive); in assay [5] it was -0.0513 (inactive); in [6], 0.738 (inactive); in assay [7] it was 0.663 (inactive). Besides, the z-score is 0.836 (inactive) in [8]; 0.343 in assay [9]; -0.414 in assay [12]; -3.78 (inactive) in assay [13]; 0.159 (inactive) in [14]; 0.306 (inactive) in assay [15]. Further, the composite z-score in assay [4] is 0.453 (inactive); in assay [10], -0.0832; in assay [11], -0.0783 (inactive); with XIP peptide (Xip251-270) it was 0.59.
